The full data set covers some 21,000 targets. This sample favours those with the largest changes.
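Also: competitive chemoproteomic profiling in live THP-1 cells with an iodoacetamide desthiobiotin (IA-DTB) probe, comparing probe-labelled peptide intensities in compound-treated cells against DMSO-treated controls.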

Chain of UniProt Q9Y3R5 (Q9Y3R5 whole entry, looked up): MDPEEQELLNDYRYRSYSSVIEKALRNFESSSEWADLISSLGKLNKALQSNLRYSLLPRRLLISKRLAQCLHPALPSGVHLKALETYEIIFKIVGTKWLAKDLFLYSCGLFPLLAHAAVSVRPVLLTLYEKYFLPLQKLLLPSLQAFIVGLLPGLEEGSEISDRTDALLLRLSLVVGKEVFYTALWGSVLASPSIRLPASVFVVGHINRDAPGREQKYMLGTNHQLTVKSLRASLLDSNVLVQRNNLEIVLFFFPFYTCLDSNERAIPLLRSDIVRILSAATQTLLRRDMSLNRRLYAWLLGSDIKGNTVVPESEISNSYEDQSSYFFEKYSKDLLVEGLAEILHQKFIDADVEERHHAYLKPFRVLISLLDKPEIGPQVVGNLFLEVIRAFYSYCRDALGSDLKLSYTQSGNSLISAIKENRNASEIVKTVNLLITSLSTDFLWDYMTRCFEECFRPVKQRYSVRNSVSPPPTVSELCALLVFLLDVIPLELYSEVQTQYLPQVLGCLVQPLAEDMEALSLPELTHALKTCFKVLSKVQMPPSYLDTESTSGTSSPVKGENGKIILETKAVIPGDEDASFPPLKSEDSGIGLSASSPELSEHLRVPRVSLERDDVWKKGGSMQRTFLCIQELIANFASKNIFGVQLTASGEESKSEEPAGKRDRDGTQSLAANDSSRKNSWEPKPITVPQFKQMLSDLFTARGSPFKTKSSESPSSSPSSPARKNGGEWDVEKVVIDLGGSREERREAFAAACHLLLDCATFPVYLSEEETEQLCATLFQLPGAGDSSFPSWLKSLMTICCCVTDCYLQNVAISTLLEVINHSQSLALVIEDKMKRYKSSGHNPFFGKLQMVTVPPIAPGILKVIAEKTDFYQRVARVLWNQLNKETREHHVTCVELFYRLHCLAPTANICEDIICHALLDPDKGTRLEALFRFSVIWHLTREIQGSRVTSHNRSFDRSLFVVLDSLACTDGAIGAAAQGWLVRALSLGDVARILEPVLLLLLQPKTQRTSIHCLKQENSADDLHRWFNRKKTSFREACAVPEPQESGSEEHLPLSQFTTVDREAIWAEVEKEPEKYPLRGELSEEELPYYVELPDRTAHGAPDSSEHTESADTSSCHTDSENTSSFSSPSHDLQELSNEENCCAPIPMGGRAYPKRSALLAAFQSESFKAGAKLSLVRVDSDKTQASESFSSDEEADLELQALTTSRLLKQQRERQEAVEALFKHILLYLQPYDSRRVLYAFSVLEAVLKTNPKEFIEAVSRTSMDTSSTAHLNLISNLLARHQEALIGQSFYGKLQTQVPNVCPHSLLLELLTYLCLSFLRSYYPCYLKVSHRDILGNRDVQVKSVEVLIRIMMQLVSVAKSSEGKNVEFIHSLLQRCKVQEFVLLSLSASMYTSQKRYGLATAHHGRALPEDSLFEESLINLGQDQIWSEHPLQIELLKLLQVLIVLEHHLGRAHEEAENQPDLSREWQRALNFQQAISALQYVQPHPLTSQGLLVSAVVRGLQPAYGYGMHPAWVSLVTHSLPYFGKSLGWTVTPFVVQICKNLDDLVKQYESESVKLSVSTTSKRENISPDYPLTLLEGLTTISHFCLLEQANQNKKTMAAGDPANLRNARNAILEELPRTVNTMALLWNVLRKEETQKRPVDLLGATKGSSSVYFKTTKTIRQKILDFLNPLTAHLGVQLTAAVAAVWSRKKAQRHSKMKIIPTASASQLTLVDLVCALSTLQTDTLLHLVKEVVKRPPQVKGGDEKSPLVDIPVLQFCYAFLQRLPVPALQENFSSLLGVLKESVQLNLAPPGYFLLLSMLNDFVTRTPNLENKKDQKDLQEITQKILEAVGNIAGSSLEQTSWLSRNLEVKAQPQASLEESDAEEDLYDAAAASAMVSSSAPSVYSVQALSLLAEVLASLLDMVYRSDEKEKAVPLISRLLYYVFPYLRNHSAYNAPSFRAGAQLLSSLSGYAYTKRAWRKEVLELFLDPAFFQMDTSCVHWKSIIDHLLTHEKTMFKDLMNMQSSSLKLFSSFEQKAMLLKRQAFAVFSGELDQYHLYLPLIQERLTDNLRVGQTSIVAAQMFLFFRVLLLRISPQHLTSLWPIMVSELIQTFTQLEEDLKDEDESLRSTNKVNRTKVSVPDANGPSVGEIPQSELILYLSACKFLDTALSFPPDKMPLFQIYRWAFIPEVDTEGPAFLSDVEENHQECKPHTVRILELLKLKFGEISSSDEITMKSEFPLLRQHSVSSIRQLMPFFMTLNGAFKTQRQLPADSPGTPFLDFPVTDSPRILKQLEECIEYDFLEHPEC
Chain of UniProt Q9H410 (Q9H410 whole entry, looked up): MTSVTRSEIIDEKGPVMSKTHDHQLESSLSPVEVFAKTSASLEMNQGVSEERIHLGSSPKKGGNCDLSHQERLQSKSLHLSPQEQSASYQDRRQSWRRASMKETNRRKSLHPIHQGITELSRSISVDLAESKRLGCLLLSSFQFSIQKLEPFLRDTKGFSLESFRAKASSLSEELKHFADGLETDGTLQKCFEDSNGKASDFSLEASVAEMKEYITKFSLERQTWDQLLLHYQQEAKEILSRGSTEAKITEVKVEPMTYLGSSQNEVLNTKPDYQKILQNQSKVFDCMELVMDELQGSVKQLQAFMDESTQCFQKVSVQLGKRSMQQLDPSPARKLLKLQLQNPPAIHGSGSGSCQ
Chain of UniProt Q13617 (Q13617 whole entry, looked up): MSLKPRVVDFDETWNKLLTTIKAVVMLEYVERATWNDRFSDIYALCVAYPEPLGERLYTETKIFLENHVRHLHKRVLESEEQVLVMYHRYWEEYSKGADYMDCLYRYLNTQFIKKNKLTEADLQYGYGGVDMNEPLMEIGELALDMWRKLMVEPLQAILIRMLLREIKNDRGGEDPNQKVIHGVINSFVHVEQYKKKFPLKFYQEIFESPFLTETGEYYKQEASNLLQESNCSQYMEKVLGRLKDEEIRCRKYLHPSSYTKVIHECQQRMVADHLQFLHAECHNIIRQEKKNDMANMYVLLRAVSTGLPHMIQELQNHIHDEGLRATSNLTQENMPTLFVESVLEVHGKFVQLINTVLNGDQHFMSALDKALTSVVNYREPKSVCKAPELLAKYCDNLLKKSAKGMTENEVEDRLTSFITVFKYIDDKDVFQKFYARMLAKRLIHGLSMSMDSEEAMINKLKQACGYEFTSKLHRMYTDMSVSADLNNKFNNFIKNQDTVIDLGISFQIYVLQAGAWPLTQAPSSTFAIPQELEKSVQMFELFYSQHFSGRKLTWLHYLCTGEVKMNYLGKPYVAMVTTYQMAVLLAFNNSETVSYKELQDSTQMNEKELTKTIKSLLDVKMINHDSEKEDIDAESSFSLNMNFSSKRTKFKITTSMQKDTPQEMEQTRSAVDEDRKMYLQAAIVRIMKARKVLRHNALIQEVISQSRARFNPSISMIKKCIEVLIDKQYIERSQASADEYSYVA
Chain of UniProt Q96HD1 (Q96HD1 whole entry, looked up): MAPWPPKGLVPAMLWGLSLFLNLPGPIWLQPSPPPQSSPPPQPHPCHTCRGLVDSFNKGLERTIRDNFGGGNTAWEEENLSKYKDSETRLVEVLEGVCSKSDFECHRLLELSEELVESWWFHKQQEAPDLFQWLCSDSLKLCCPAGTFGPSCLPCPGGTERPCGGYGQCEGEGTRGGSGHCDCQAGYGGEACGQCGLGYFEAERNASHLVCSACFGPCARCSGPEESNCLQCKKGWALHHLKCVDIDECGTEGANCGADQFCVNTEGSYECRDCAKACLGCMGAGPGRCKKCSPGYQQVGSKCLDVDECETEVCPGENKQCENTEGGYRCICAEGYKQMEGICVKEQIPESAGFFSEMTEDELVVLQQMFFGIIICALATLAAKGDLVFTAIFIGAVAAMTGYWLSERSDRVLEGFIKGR
Chain of UniProt Q9UJU6 (Q9UJU6 whole entry, looked up): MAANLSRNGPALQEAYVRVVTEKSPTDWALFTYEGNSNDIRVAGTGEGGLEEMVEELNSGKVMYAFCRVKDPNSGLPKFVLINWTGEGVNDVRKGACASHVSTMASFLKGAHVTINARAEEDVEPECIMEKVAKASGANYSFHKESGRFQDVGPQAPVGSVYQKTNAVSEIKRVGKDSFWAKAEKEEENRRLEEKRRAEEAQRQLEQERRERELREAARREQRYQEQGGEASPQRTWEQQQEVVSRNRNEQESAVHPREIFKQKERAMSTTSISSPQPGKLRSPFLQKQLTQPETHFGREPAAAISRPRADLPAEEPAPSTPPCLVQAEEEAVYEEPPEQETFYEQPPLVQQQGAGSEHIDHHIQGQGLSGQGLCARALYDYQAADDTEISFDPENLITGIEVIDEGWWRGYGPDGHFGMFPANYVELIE
Chain of UniProt O95825 (O95825 whole entry, looked up): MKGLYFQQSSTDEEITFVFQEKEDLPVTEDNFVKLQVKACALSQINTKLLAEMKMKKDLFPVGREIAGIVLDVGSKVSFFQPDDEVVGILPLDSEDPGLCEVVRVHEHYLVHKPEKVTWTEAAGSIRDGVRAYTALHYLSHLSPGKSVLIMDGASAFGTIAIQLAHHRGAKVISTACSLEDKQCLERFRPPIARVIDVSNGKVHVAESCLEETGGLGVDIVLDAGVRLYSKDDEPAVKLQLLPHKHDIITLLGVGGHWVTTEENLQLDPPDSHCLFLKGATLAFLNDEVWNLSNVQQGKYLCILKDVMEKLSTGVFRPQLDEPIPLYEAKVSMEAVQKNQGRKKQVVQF
Chain of UniProt Q9UBR2 (Q9UBR2 whole entry, looked up): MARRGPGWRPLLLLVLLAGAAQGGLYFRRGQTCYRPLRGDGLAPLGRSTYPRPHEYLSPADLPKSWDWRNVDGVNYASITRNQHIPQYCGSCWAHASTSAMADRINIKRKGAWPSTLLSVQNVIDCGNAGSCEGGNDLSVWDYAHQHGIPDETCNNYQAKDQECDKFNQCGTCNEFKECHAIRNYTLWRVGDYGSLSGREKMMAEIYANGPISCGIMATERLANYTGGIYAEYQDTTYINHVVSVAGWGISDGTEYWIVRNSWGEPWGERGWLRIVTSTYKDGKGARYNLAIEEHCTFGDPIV
Chain of UniProt Q14061 (Q14061 whole entry, looked up): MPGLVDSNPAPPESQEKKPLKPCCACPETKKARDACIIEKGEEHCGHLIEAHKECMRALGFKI

Compound in the first assay: CC1Cc2ccccc2N1C(=O)C1CCCN(C1)C(=O)CCl (mixture of isomers) [TRIM25 ligand 11 (diastereomer mixture)]
Kind of assay: probe-labelled cysteine peptide fold change vs DMSO (competition) (log2 fold change); higher = less target engagement (more negative = stronger competition). The conditions noted are these: 10 µM; THP-1; incubation time: 4 h.
Turning to “DHX37_Q8IY37_766_LSCPITALGR (UniProt Q8IY37)”, the “probe-labelled cysteine peptide fold change” value is -0.0635.

In the case of “DPP8_Q6V1X1_611_LSSPEDDPTCK (UniProt Q6V1X1)”, the “probe-labelled cysteine peptide fold change” value turned out to be 0.0995.

With “DNMT1_P26358_580_HAQFVVEQVESYDEAGDSDEQPIFLTPCMR (UniProt P26358)”, the “probe-labelled cysteine peptide fold change” value is 0.0642.

Take “CRYZL1_O95825_177_VISTACSLEDK (UniProt O95825)”: the “probe-labelled cysteine peptide fold change” value turned out to be 0.0726.

Turning to “CRELD1_Q96HD1_229_CSGPEESNCLQCK (UniProt Q96HD1)”, the “probe-labelled cysteine peptide fold change” value turned out to be 0.0143.

Take “DCP2_Q8IU60_391_KLQDNFETDAVYDLPSSSEDQLLEHAEGQPVACNGHCK (UniProt Q8IU60)”: the “probe-labelled cysteine peptide fold change” value was -0.209.

In the case of “DDX42_Q86XP3_339+346_ELCQQIHAECK (UniProt Q86XP3)”, the “probe-labelled cysteine peptide fold change” value is -0.0625.

Take “DIP2B_Q9P265_1282_TCVVVAEERPR<|>DIP2C_Q9Y2E4_1263_TCVVVAEERPR (UniProt Q9Y2E4+Q9P265)”: the “probe-labelled cysteine peptide fold change” value was 0.0276.

Regarding “DDB2_Q92466_322_VYSASQWDCPLGLIPHPHR (UniProt Q92466)”, the “probe-labelled cysteine peptide fold change” value stood at 0.0907.

With “DUS3L_Q96G46_396_TVEVDFVDINVGCPIDLVYKK (UniProt Q96G46)”, the “probe-labelled cysteine peptide fold change” value was -0.169.

Turning to “DOP1B_Q9Y3R5_70_LAQCLHPALPSGVHLK (UniProt Q9Y3R5)”, the “probe-labelled cysteine peptide fold change” value worked out at 0.262.

On to “CRYBG1_Q9Y4K1_594+609_EVQLPTCHSNEPEVVSVASCAPPQEEVLGNEHSHCTAELAAK (UniProt Q9Y4K1)”, for which the “probe-labelled cysteine peptide fold change” value is -0.0918.

As to “CORO1C_Q9ULV4_39_VTWDSSFCAVNPR (UniProt Q9ULV4)”, the “probe-labelled cysteine peptide fold change” value came to 0.0602.

With “CORO7_P57737_691_IVWVCDGR (UniProt P57737)”, the “probe-labelled cysteine peptide fold change” value stood at 0.154.

As to “DBNL_Q9UJU6_97_KGACASHVSTMASFLK (UniProt Q9UJU6)”, the “probe-labelled cysteine peptide fold change” value was -0.0713.

Regarding “DHX37_Q8IY37_486_MLPAGGILVFLTGQAEVHALCR (UniProt Q8IY37)”, the “probe-labelled cysteine peptide fold change” value worked out at 0.281.

Consider “DNM1L_O00429_300_LLMHHIRDCLPELK (UniProt O00429)”, for which the “probe-labelled cysteine peptide fold change” value is -0.355.

With “COX17_Q14061_23+24_KPLKPCCACPETK (UniProt Q14061)”, the “probe-labelled cysteine peptide fold change” value was -0.386.

For the target CTSZ_Q9UBR2_179_ECHAIR (UniProt Q9UBR2), the “probe-labelled cysteine peptide fold change” value is -0.116.

For “DENND4B_O75064_180_GEGTPHTYCR (UniProt O75064)”, the “probe-labelled cysteine peptide fold change” value is 0.0109.

“CRIP2_P52943_150_DWHRPCLR (UniProt P52943)”: the “probe-labelled cysteine peptide fold change” value amounted to 0.642.

As for “DSN1_Q9H410_191_CFEDSNGK (UniProt Q9H410)”, the “probe-labelled cysteine peptide fold change” value was 0.115.

Take “DPYSL2_Q16555_133_SCCDYSLHVDISEWHK (UniProt Q16555)”: the “probe-labelled cysteine peptide fold change” value was found to be 0.131.

For “DIP2A_Q14689_543_ALTQACGYSEAETLTNVLDFKR (UniProt Q14689)”, the “probe-labelled cysteine peptide fold change” value is 0.205.

In the case of “CTSB_P07858_93_EQWPQCPTIK (UniProt P07858)”, the “probe-labelled cysteine peptide fold change” value is -0.026.

As for “DYNC1H1_Q14204_1977_MLSAVSQQVQCIQEALREHSNPNYDK (UniProt Q14204)”, the “probe-labelled cysteine peptide fold change” value was -0.708.

On to “DNAJC10_Q8IXB1_161_EFDAAVNSGELWFVNFYSPGCSHCHDLAPTWR (UniProt Q8IXB1)”, for which the “probe-labelled cysteine peptide fold change” value worked out at 0.476.

Take “DDX28_Q9NUL7_453_DILLCTDIASR (UniProt Q9NUL7)”: the “probe-labelled cysteine peptide fold change” value was 0.0908.

Turning to “DUSP3_P51452_171_EIGPNDGFLAQLCQLNDR (UniProt P51452)”, the “probe-labelled cysteine peptide fold change” value was -0.408.

As to “DPYSL2_Q16555_439_THNSSLEYNIFEGMECR (UniProt Q16555)”, the “probe-labelled cysteine peptide fold change” value worked out at 0.0805.

Regarding “DNAJC2_Q99543_276_TLVDNAYSCDPR (UniProt Q99543)”, the “probe-labelled cysteine peptide fold change” value is -0.0127.

For “DLEC1_Q9Y238_256_LEDSCR (UniProt Q9Y238)”, the “probe-labelled cysteine peptide fold change” value came out at 0.892.

In the case of “DGKZ_Q13574_876_EASVPLGTVVVPGDSDLELCR (UniProt Q13574)”, the “probe-labelled cysteine peptide fold change” value was 0.514.

Turning to “DOK3_Q7L591_493_KGPAPCDRP (UniProt Q7L591)”, the “probe-labelled cysteine peptide fold change” value is -0.0118.

As for “CRYBG1_Q9Y4K1_581+609_EVQLPTCHSNEPEVVSVASCAPPQEEVLGNEHSHCTAELAAK (UniProt Q9Y4K1)”, the “probe-labelled cysteine peptide fold change” value worked out at 0.00451.

On to “CUL2_Q13617_103_GADYMDCLYR (UniProt Q13617)”, for which the “probe-labelled cysteine peptide fold change” value was found to be 0.191.

With “CPNE8_Q86YQ8_118_HDFLGQVFCTLGEIVGSQGSR (UniProt Q86YQ8)”, the “probe-labelled cysteine peptide fold change” value was found to be 0.132.

“CPT2_P23786_512_CSEAFVREPSR (UniProt P23786)”: the “probe-labelled cysteine peptide fold change” value is -0.197.

Regarding “DIDO1_Q9BTC0_455_CGAQAGIK (UniProt Q9BTC0)”, the “probe-labelled cysteine peptide fold change” value was -0.117.

Staying with this assay, now noted: 50 µM; THP-1; incubation time: 4 h.
As for “DHX37_Q8IY37_766_LSCPITALGR (UniProt Q8IY37)”, the “probe-labelled cysteine peptide fold change” value is 0.0316.

“DPP8_Q6V1X1_611_LSSPEDDPTCK (UniProt Q6V1X1)”: the “probe-labelled cysteine peptide fold change” value came out at 0.0507.

In the case of “DNMT1_P26358_580_HAQFVVEQVESYDEAGDSDEQPIFLTPCMR (UniProt P26358)”, the “probe-labelled cysteine peptide fold change” value worked out at 0.604.

As to “CRYZL1_O95825_177_VISTACSLEDK (UniProt O95825)”, the “probe-labelled cysteine peptide fold change” value turned out to be 0.107.

With “CRELD1_Q96HD1_229_CSGPEESNCLQCK (UniProt Q96HD1)”, the “probe-labelled cysteine peptide fold change” value was -0.197.

Take “DCP2_Q8IU60_391_KLQDNFETDAVYDLPSSSEDQLLEHAEGQPVACNGHCK (UniProt Q8IU60)”: the “probe-labelled cysteine peptide fold change” value was -0.464.

Take “DDX42_Q86XP3_339+346_ELCQQIHAECK (UniProt Q86XP3)”: the “probe-labelled cysteine peptide fold change” value is -0.045.

As to “DIP2B_Q9P265_1282_TCVVVAEERPR<|>DIP2C_Q9Y2E4_1263_TCVVVAEERPR (UniProt Q9Y2E4+Q9P265)”, the “probe-labelled cysteine peptide fold change” value is 0.197.

Regarding “DDB2_Q92466_322_VYSASQWDCPLGLIPHPHR (UniProt Q92466)”, the “probe-labelled cysteine peptide fold change” value is -0.0149.

As for “DUS3L_Q96G46_396_TVEVDFVDINVGCPIDLVYKK (UniProt Q96G46)”, the “probe-labelled cysteine peptide fold change” value was -0.11.

Regarding “DOP1B_Q9Y3R5_70_LAQCLHPALPSGVHLK (UniProt Q9Y3R5)”, the “probe-labelled cysteine peptide fold change” value was 0.136.

“CRYBG1_Q9Y4K1_594+609_EVQLPTCHSNEPEVVSVASCAPPQEEVLGNEHSHCTAELAAK (UniProt Q9Y4K1)”: the “probe-labelled cysteine peptide fold change” value was -0.248.

With “CORO1C_Q9ULV4_39_VTWDSSFCAVNPR (UniProt Q9ULV4)”, the “probe-labelled cysteine peptide fold change” value is -0.0375.

With “CORO7_P57737_691_IVWVCDGR (UniProt P57737)”, the “probe-labelled cysteine peptide fold change” value was determined as 0.334.

Regarding “DBNL_Q9UJU6_97_KGACASHVSTMASFLK (UniProt Q9UJU6)”, the “probe-labelled cysteine peptide fold change” value is -0.568.

Take “DHX37_Q8IY37_486_MLPAGGILVFLTGQAEVHALCR (UniProt Q8IY37)”: the “probe-labelled cysteine peptide fold change” value amounted to 0.563.

For the target “DNM1L_O00429_300_LLMHHIRDCLPELK (UniProt O00429)”, the “probe-labelled cysteine peptide fold change” value was -0.178.

On to “COX17_Q14061_23+24_KPLKPCCACPETK (UniProt Q14061)”, for which the “probe-labelled cysteine peptide fold change” value is -0.745.

Turning to CTSZ_Q9UBR2_179_ECHAIR (UniProt Q9UBR2), the “probe-labelled cysteine peptide fold change” value came out at 0.567.

Turning to “DENND4B_O75064_180_GEGTPHTYCR (UniProt O75064)”, the “probe-labelled cysteine peptide fold change” value worked out at 0.131.

Take “CRIP2_P52943_150_DWHRPCLR (UniProt P52943)”: the “probe-labelled cysteine peptide fold change” value was -0.0653.

As for “DSN1_Q9H410_191_CFEDSNGK (UniProt Q9H410)”, the “probe-labelled cysteine peptide fold change” value came out at 0.0971.

“DPYSL2_Q16555_133_SCCDYSLHVDISEWHK (UniProt Q16555)”: the “probe-labelled cysteine peptide fold change” value is -0.000105.

On to “DIP2A_Q14689_543_ALTQACGYSEAETLTNVLDFKR (UniProt Q14689)”, for which the “probe-labelled cysteine peptide fold change” value was determined as 0.286.

Turning to “CTSB_P07858_93_EQWPQCPTIK (UniProt P07858)”, the “probe-labelled cysteine peptide fold change” value was -0.172.

For “DYNC1H1_Q14204_1977_MLSAVSQQVQCIQEALREHSNPNYDK (UniProt Q14204)”, the “probe-labelled cysteine peptide fold change” value is -0.193.

With “DNAJC10_Q8IXB1_161_EFDAAVNSGELWFVNFYSPGCSHCHDLAPTWR (UniProt Q8IXB1)”, the “probe-labelled cysteine peptide fold change” value was -0.235.

Consider “DDX28_Q9NUL7_453_DILLCTDIASR (UniProt Q9NUL7)”, for which the “probe-labelled cysteine peptide fold change” value was 0.0393.

Consider “DUSP3_P51452_171_EIGPNDGFLAQLCQLNDR (UniProt P51452)”, for which the “probe-labelled cysteine peptide fold change” value was -0.0736.

Turning to “DPYSL2_Q16555_439_THNSSLEYNIFEGMECR (UniProt Q16555)”, the “probe-labelled cysteine peptide fold change” value is -0.109.

In the case of “DNAJC2_Q99543_276_TLVDNAYSCDPR (UniProt Q99543)”, the “probe-labelled cysteine peptide fold change” value is -0.0992.

Turning to “DLEC1_Q9Y238_256_LEDSCR (UniProt Q9Y238)”, the “probe-labelled cysteine peptide fold change” value amounted to 0.979.

As for “DGKZ_Q13574_876_EASVPLGTVVVPGDSDLELCR (UniProt Q13574)”, the “probe-labelled cysteine peptide fold change” value was 0.581.

As for “DOK3_Q7L591_493_KGPAPCDRP (UniProt Q7L591)”, the “probe-labelled cysteine peptide fold change” value stood at 0.0304.

“CRYBG1_Q9Y4K1_581+609_EVQLPTCHSNEPEVVSVASCAPPQEEVLGNEHSHCTAELAAK (UniProt Q9Y4K1)”: the “probe-labelled cysteine peptide fold change” value is -0.813.

For “CUL2_Q13617_103_GADYMDCLYR (UniProt Q13617)”, the “probe-labelled cysteine peptide fold change” value was 0.129.

As to “CPNE8_Q86YQ8_118_HDFLGQVFCTLGEIVGSQGSR (UniProt Q86YQ8)”, the “probe-labelled cysteine peptide fold change” value was 0.595.

As for “CPT2_P23786_512_CSEAFVREPSR (UniProt P23786)”, the “probe-labelled cysteine peptide fold change” value is -0.0581.

As to “DIDO1_Q9BTC0_455_CGAQAGIK (UniProt Q9BTC0)”, the “probe-labelled cysteine peptide fold change” value was -0.185.

Values taken from the supplement of paper PMC12067093, “Discovery and optimisation of a covalent ligand for TRIM25 and its application to targeted protein ubiquitination” (Chemical Science, 2025).
